Screens (PubChem BioAssay)
ALDH1A1 block: ALDH1A1 (human) enzyme inhibition. Purified ALDH1A1, NADH fluorescence, propionaldehyde substrate. Potency, µM (top dose mostly 75.3 µM), hits mostly inhibitors. hit rate 7.3% among 220,000. AID 1030
HPGD inh: HPGD (human) dehydrogenase inhibition; P15428; purified HPGD, NADH fluorescence kinetic, PGE2 substrate; Potency, µM, hits mostly inhibitors; hit rate 4.3% among 150,000
Target sequence (P15428 whole entry, looked up): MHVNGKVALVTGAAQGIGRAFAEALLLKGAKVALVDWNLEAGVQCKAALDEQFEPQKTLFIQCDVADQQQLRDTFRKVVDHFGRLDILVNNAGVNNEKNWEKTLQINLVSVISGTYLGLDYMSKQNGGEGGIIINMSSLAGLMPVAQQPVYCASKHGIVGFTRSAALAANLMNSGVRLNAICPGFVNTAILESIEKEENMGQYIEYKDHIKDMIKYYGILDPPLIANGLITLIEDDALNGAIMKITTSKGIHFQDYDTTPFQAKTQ
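NADH formation kinetics: reaction with 30 uM PGE2 and 1 mM NAD+ (final), 20 nM enzyme, Tris-HCl pH 8 with Tween 20, after 15 min compound preincubation at room temperature. Fluorescence change, last versus first of five reads.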
PNC assembly inh: perinucleolar compartment assembly inhibition | AID 2417 | hit rate 3.1% among 140,000 | activity change (PNC), negative = inhibition, % at 10 µM | PC3M PTB-GFP, PNC prevalence imaging, 16 h; active compounds read low;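 active means readout at or below -70, meaning at least 70% loss of cells showing the perinucleolar compartment, a nuclear body marking cancer cells; inconclusive means readout between -30 and a set limit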
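Compounds are pinned in duplicate onto adhered PC3M cells stably expressing GFP-tagged PTB and incubated 16 h at 37 C. Cells are then fixed, nuclei stained with Hoechst, and PNC-positive cells counted.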
Each line names hits and unclear results; the compound was inactive in the other large screens. Rows were chosen to be rich in hits. Some 11% of all compounds tested hit in one or more screens of this group. Unless noted, the call rests on the fitted dose curve; in most records, active means well fitted inhibition curve with a large enough effect (not every such curve was filed as active); inconclusive means small, poorly fitted or top-dose-only effect, or another doubt; inactive means no such curve, though single readings can be large or run the other way.

NS(=O)(=O)c1cccc(NC(=O)COC(=O)CN2C(=O)C3CC=CCC3C2=O)c1 (configuration not stated)	none (no result: HPGD inh, PNC assembly inh)
CCNC(=S)NNC(=S)NCc1ccccc1	HPGD inh 28µM
Cc1ccc(-c2cc(C(=O)NCc3cccs3)no2)cc1	none
O=C(NN=C1CCCC1)c1cccs1	HPGD inh inconclusive
O=C(O)C1C2C=CC(C2)C1C(=O)NCc1ccco1 (configuration not stated)	none (no result: HPGD inh, PNC assembly inh)
O=C(NCCCNCc1ccccc1)c1ccncc1	ALDH1A1 block 2µM
Cc1[nH]n(-c2nc(-c3ccccc3F)cc(=O)[nH]2)c(=O)c1CCO	none (no result: HPGD inh, PNC assembly inh)
COc1cccc(NC(=O)COC(=O)c2ccccc2C(=O)N2CCN(c3ccccc3)CC2)c1	none (no result: HPGD inh, PNC assembly inh)
Cc1ccc(C(=O)C(NC(=O)c2ccco2)N2CCOCC2)cc1 (configuration not stated)	ALDH1A1 block 28µM, PNC assembly inh inconclusive
O=C(/C=C/c1ccco1)N1CCN(C/C=C/c2ccccc2)CC1	ALDH1A1 block 12.6µM, PNC assembly inh inconclusive
Fc1ccc(-c2csc3ncnc(N4CCc5ccccc5C4)c23)cc1	PNC assembly inh inconclusive
O=S(=O)(c1ccc(F)cc1)c1nc(-c2ccco2)oc1Nc1ccc(F)cc1	ALDH1A1 block inconclusive
COc1ccc(OC)c(C(=O)CSc2nccc(-c3ccc(Br)cc3)n2)c1	HPGD inh inconclusive, PNC assembly inh inconclusive
Cc1cccc(NC(=O)NCCN2C(=O)C3C4C=CC(C4)C3C2=O)c1 (configuration not stated)	ALDH1A1 block inconclusive, PNC assembly inh inconclusive
COc1ccc(C(C#N)C2(C)OCCO2)cc1OC (configuration not stated)	ALDH1A1 block 11.2µM
Cc1cccc(S(=O)(=O)NC(Cc2c[nH]c3ccccc23)C(=O)O)c1 (configuration not stated)	none
Cc1nc2ncnn2c(C)c1CCC(=O)Nc1ccc(S(=O)(=O)N2CCCCCC2)cc1	ALDH1A1 block 6.3µM, HPGD inh 16µM, PNC assembly inh -94
O=C(CNC(=O)c1cccs1)OCC(=O)c1ccccc1Cl	none (no result: HPGD inh, PNC assembly inh)
CCOC(=O)c1nc(-c2ccccc2)sc1C(C)=O	none (no result: HPGD inh, PNC assembly inh)
O=[N+]([O-])c1ccccc1CNC(Cc1ccccc1)c1ccccc1 (configuration not stated)	ALDH1A1 block 13µM, PNC assembly inh inconclusive
OCCCNC(=S)Nc1ccc(Br)cc1Cl	none (no result: HPGD inh, PNC assembly inh)
COc1ccc(CNC(=O)CSc2cc(=O)n(C)c3ccccc23)cc1	none (no result: HPGD inh, PNC assembly inh)
CCN(CC)S(=O)(=O)c1ccc(C(=O)Nc2ccc3c(c2)OCCO3)cc1	ALDH1A1 block 13µM
COc1ccc(/C=C(\C#N)C(=O)NCc2cccs2)cc1OC	none
O=S(=O)(/C=C/c1ccccc1)N1CCN(c2nc(-c3ccccc3)nc3ccccc23)CC1	none (no result: HPGD inh, PNC assembly inh)
Cn1c(SCC#N)nnc1-c1ccc2c(c1)OCO2	PNC assembly inh -119
COc1ccc(/C=N/N=C2\SC(CC(=O)O)C(=O)N2c2ccccc2)c(OC)c1 (configuration not stated)	ALDH1A1 block 20µM
CC(=O)OC1CCC2(C)C3CC(=O)C4(C)C(CC5OC6(CCC(C)CO6)C(C)C54)C3CC[C@H]2C1 (some centres not stated)	none (no result: PNC assembly inh)
COc1ccc(CCNC(=O)C(=O)NCc2ccc(C(C)C)cc2)cc1OC	ALDH1A1 block 0.79µM
CCc1ccc(-c2nc(SCC(=O)N3CCOCC3)n[nH]2)cc1	none (no result: HPGD inh, PNC assembly inh)
O=C(O)CCCC(=O)Nc1ccc(C(=O)N2CCCCC2)cc1	HPGD inh 2.2µM
CCOC(=O)C1(CCOC)CCN(Cc2nc(C(C)C)cs2)CC1	none (no result: HPGD inh, PNC assembly inh)
OCCC1CN(Cc2ccc(Oc3ncccn3)cc2)CCN1C1CCCC1 (configuration not stated)	none (no result: HPGD inh, PNC assembly inh)
Cc1nc2ccccc2c(=O)n1/N=C/c1cccs1	none (no result: HPGD inh, PNC assembly inh)
COc1ccc(Br)cc1CNc1ccc2[nH]c(=O)[nH]c2c1	none (no result: HPGD inh, PNC assembly inh)
CCC(=O)NC(=S)Nc1ccc(S(=O)(=O)NC(C)C)cc1	none
COc1ccc(Nc2nc(C)c(-c3ccccc3)s2)cc1	ALDH1A1 block 25.1µM, HPGD inh 20µM
COc1ccccc1NC(c1cccnc1)c1ccc2cccnc2c1O (configuration not stated)	ALDH1A1 block 2.5µM
COc1cccc(N2CCN(C3CC(=O)N(c4ccc(C)c(Cl)c4)C3=O)CC2)c1 (configuration not stated)	ALDH1A1 block inconclusive
Nc1c(N=Nc2ccccc2F)c(=O)[nH]n1-c1ccccc1	none
COc1ccc(N(C(=O)Cn2nnc(-c3ccccc3F)n2)C(C(=O)NCC2CCCO2)c2ccc(Cl)cc2)cc1 (configuration not stated)	none (no result: HPGD inh, PNC assembly inh)
C=CCc1cccc(C2Nc3ccccc3C(=O)N2O)c1O (configuration not stated)	HPGD inh 7.08µM
Cc1nc(NC(=S)Nc2ccccc2)sc1C	ALDH1A1 block 22.4µM (no result: HPGD inh, PNC assembly inh)
CN(CCO)c1cc(N2CCC3(CC2)OCCO3)c2nonc2c1[N+](=O)[O-]	none
COc1ccc(C(=O)Oc2coc(CSc3nnc(NC(=O)c4cccs4)s3)cc2=O)cc1	ALDH1A1 block inconclusive, PNC assembly inh inconclusive
NC(=O)c1ccccc1NC(=O)Nc1cccc(Cl)c1	none
CCCOc1ccc(C(=O)CCNc2ccc(C)c(Cl)c2)cc1	ALDH1A1 block 18µM
CCC(CC)C(=O)Nc1cccc(C(=O)Nc2ccc3c(c2)OCO3)c1	ALDH1A1 block 13µM
O=C(O)C1C2C=CC(C2)C1C(=O)Nc1cccc(F)c1 (configuration not stated)	PNC assembly inh inconclusive
CCOc1cc(C(=O)Nc2ccc3c(c2)OCO3)ccc1OCCOc1ccccc1Cl	PNC assembly inh -87
Fc1ccccc1-n1cc(-c2ccccc2)[nH]c1=S	none (no result: HPGD inh, PNC assembly inh)
O=C(CNS(=O)(=O)/C=C/c1ccccc1)OC1CCOC1=O (configuration not stated)	none (no result: HPGD inh, PNC assembly inh)
Cc1cc(NC(=O)Nc2ccc(F)cc2)no1	ALDH1A1 block inconclusive
OCCNc1nc(Nc2ccccc2)nc2ccccc12	PNC assembly inh -118.9
COC(=O)C(Cc1ccccc1)P(=O)(c1ccccc1)c1ccccc1 (configuration not stated)	none
COC(=O)NC(CCc1ccccc1)C(C(C)=O)C(=O)OC (configuration not stated)	none (no result: PNC assembly inh)
C/C=C(\C)C(=O)O[C@H]1C[C@@]2(C)CCC(C(C)C)C2(O)CC[C@@]1(C)O (some centres not stated)	none (no result: PNC assembly inh)
S=c1[nH]nc(-c2ccccc2)n1/N=C/c1cccs1	ALDH1A1 block 25µM, HPGD inh 18µM
CCOC(=O)C1CCCN(c2c(N3CCN(c4ccccn4)CC3)c(=O)c2=O)C1 (configuration not stated)	PNC assembly inh inconclusive
CCc1nc2ccccc2n1Cc1ccccc1F	none (no result: HPGD inh, PNC assembly inh)
O=C1c2ccccc2C(=O)N1Cc1nc2ccccc2o1	none
CC(=O)Nc1cccc(OCC(=O)NS(=O)(=O)c2ccc(C)cc2)c1	none
Cc1ccc(NC(=O)COC(=O)c2ccc([N+](=O)[O-])o2)cc1S(=O)(=O)N1CCCCC1	ALDH1A1 block 25.1µM (no result: HPGD inh, PNC assembly inh)
c1ccc(COCc2ccccc2)cc1	none (no result: PNC assembly inh)
Cc1ccc(NC(=O)CCCC(=O)O)c(Br)c1	none
OCCC1CN(Cc2ccc(-n3cccn3)cc2)CCN1Cc1ccccc1 (configuration not stated)	none (no result: HPGD inh, PNC assembly inh)
Cc1cc(C)nc(N/N=C/c2c[nH]c3ccccc23)n1	none (no result: HPGD inh, PNC assembly inh)
Oc1ccccc1-c1csc(-c2ccccc2)n1	none (no result: HPGD inh, PNC assembly inh)
O=C(NCc1ccccn1)C(=O)NN=C1CCCCCCC1	none (no result: HPGD inh, PNC assembly inh)
